Measured values from PubChem BioAssay (EPA / NIEHS).
Several values for one entry are separate records, joined by “and”; a condition that tells them apart may be missing. Equal values may be shown once. Results filed as inconclusive are left out. More than one record can exist for a structure, and the calls need not agree. Activity calls are given as the source filed them. The calls were made as follows, unless noted: active = hit-call score of the fitted dose curve at least 0.9, where 1 is the maximum; inconclusive = response in the unintended direction; inactive = score below 0.9.

Legend:
[1] = target: human Peroxisome Proliferator-activated Receptor alpha (PPARa), PPARA (gene 5465) (UniProt Q07869); assay: ATG_PPARa_TRANS: Attagene TRANS-FACTORIAL HepG2 Assay for human Peroxisome Proliferator-activated Receptor alpha (PPARa) (AID 2283001);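 as to AC50: potency for gain of reporter signal over DMSO so agonist or activator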
Outline: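 Exposure: 24 h, transiently transfected HepG2 cells. Endpoint: GAL4-UAS reporter mRNA, RT-PCR with capillary electrophoresis fluorescence. Baseline: DMSO; increases fitted.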

[2] = target: human Peroxisome Proliferator-activated Receptor delta (PPARd), PPARD (gene 5467) (UniProt Q03181); assay: ATG_PPARd_TRANS: Attagene TRANS-FACTORIAL HepG2 Assay for human Peroxisome Proliferator-activated Receptor delta (PPARd) (AID 2283002)
Outline: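 Measured quantity: GAL4-UAS reporter transcript induction in HepG2 after 24 h chemical dosing, with NR-Gal4 chimeras supplied by transient transfection. Detection by RT-PCR and capillary electrophoresis; upward fit against DMSO.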

[3] = read-out: Intercellular Adhesion Molecule 1 (ICAM1), ICAM1 (gene 3383); assay: BSK_3C_ICAM1: BioMAP Diversity Plus: 3C Assay for Intercellular Adhesion Molecule 1 (ICAM1) Biomarker Activity (AID 2283003; active = hit-call score of the fitted dose curve at least 0.9, where 1 is the maximum; inactive = score below 0.9); settings: primary human endothelial cells (HUVEC); actives raise or lower the signal
Outline: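 ELISA read-out of ICAM-1; HUVEC (primary human), 3C system, 24 h post-dosing; bidirectional fit vs DMSO baseline.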

[4] = target: human Retinoic Acid Receptor beta (RARb), RARB (gene 5915) (UniProt P10826); assay: ATG_RARb_TRANS: Attagene TRANS-FACTORIAL HepG2 Assay for human Retinoic Acid Receptor beta (AID 2283004)
Outline: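 HepG2 cells transiently transfected with multiplexed GAL4-UAS reporter units expressing chimeric NR–Gal4 fusions; 24 h compound exposure. Reporter mRNA quantified by RT-PCR, 6-FAM labelling, HpaI digestion and capillary electrophoresis; gain-of-signal fitted against DMSO baseline.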

[5] = target: Retinoic acid receptor alpha (Homo sapiens) (UniProt P10276); assay: ATG_RARa_TRANS: Attagene TRANS-FACTORIAL HepG2 Assay for human Retinoic Acid Receptor alpha (RARa) (AID 2283005)
Outline: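 HepG2 cells transiently transfected with multiple reporter units expressing chimeric RARα-GAL4 fusion, with GAL4-UAS-driven reporters. After 24 h compound exposure, reporter mRNA induction quantified by RT-PCR and capillary electrophoresis with fluorescent labeling; gain-of-signal fitted relative to DMSO control.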

[6] = BSK_3C_Proliferation: Cell Proliferation Assessment in the BioMAP Diversity Plus: 3C Assay (AID 2283006; active = hit-call score of the fitted dose curve at least 0.9, where 1 is the maximum; inactive = score below 0.9;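 as to AC50: potency may reflect either rise or fall in cell number versus DMSO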); settings: primary human endothelial cells (HUVEC)
Outline: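 HUVEC, sub-confluent; 48 h chemical exposure; 10% TCA fix, 0.1% SRB stain, A560 total protein. Gain or loss of signal fitted both directions vs DMSO control.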

[7] = target: Nuclear receptor subfamily 1 group I member 2 (Homo sapiens) (UniProt O75469); assay: ATG_PXR_TRANS: Attagene TRANS-FACTORIAL HepG2 Assay for human Pregnane X Receptor (PXR) (AID 2283008)
Outline: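 HepG2 transfected (FuGene 6) with GAL4-UAS reporter units + PXR-Gal4 chimera; dosed 24 h. Total RNA → oligo(dT) RT → PCR → 6-FAM primer extension → HpaI cut → CE. Gain-of-signal vs DMSO.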

[8] = target: human Retinoic Acid Receptor gamma (RARg), RARG (gene 5916) (UniProt P13631); assay: ATG_RARg_TRANS: Attagene TRANS-FACTORIAL HepG2 Assay for human Retinoic Acid Receptor gamma (RARg) (AID 2283009)
Outline: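 Readout: reporter transcript levels via RT-PCR, 6-FAM primer-extension labelling, HpaI digestion and capillary electrophoresis. Cells: HepG2 carrying transfected RARg-GAL4 chimera plus UAS reporter set. Dosing 24 h; DMSO negative control.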

[9] = target: human RAR-related Orphan Receptor beta (RORb), RORB (gene 6096) (UniProt Q92753); assay: ATG_RORb_TRANS: Attagene TRANS-FACTORIAL HepG2 Assay for human RAR-related Orphan Receptor beta (RORb) (AID 2283010)
Outline: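 HepG2, transient MRTU transfection (GAL4-UAS reporters, exogenous NR-Gal4 chimeras); 24 h compound exposure; total RNA → RT-PCR → 6-FAM primer extension → HpaI digest → CE fluorescence. Positive direction vs DMSO baseline.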

[10] = target: Peroxisome proliferator-activated receptor gamma (Homo sapiens) (UniProt P37231); assay: ATG_PPARg_TRANS: Attagene TRANS-FACTORIAL HepG2 Assay for human Peroxisome Proliferator-activated Receptor-gamma (PPARg) (AID 2283007)
Outline: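 After 24 h of chemical exposure, transfected HepG2 cells carrying PPARγ-Gal4 chimera reporter constructs are lysed for RNA. Reporter transcripts are measured by RT-PCR and capillary electrophoresis with fluorescent labelling, and gain of signal is fitted versus DMSO.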

Measured: AC50

Chain of human Retinoic Acid Receptor gamma (RARg), RARG (gene 5916) (P13631 whole entry, looked up, the tested form may be a part): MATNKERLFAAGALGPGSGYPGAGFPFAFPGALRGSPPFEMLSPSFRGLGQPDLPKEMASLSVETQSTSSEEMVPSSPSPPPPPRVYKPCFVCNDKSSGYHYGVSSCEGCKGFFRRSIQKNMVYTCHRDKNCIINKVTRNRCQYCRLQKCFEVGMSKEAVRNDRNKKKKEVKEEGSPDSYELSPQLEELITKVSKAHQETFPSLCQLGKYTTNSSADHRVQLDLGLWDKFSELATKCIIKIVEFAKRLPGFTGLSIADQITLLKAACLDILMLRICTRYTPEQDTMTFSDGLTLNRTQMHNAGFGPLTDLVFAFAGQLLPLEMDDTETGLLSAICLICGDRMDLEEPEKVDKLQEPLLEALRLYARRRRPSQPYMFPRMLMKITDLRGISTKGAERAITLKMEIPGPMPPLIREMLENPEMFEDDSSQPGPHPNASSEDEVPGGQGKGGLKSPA
Chain of Peroxisome proliferator-activated receptor gamma (Homo sapiens) (P37231 whole entry, looked up, the tested form may be a part): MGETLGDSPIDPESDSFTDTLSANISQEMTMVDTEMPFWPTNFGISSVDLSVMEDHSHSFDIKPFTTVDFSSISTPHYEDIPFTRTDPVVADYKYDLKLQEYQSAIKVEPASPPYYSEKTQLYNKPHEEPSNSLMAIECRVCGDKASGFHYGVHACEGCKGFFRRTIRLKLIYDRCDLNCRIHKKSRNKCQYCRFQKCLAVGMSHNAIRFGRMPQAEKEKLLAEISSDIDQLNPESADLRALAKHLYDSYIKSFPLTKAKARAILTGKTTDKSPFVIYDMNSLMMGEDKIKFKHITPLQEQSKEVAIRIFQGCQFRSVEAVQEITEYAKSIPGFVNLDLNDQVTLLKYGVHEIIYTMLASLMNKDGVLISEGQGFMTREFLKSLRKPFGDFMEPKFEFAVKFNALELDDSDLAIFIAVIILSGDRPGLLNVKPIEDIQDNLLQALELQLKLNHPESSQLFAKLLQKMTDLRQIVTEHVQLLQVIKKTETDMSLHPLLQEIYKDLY
Chain of human RAR-related Orphan Receptor beta (RORb), RORB (gene 6096) (Q92753 whole entry, looked up, the tested form may be a part): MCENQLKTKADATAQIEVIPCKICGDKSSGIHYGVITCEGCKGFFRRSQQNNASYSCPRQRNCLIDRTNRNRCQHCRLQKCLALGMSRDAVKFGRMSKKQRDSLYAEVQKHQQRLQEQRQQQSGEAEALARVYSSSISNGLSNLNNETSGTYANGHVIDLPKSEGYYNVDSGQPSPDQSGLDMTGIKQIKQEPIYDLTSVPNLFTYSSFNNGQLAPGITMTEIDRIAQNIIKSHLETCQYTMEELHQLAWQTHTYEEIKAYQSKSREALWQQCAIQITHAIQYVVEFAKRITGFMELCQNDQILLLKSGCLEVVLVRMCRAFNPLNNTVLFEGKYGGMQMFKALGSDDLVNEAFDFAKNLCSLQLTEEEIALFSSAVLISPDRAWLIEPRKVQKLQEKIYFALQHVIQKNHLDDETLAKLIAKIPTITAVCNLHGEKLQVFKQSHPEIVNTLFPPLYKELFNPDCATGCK
Chain of human Retinoic Acid Receptor beta (RARb), RARB (gene 5915) (P10826 whole entry, looked up, the tested form may be a part): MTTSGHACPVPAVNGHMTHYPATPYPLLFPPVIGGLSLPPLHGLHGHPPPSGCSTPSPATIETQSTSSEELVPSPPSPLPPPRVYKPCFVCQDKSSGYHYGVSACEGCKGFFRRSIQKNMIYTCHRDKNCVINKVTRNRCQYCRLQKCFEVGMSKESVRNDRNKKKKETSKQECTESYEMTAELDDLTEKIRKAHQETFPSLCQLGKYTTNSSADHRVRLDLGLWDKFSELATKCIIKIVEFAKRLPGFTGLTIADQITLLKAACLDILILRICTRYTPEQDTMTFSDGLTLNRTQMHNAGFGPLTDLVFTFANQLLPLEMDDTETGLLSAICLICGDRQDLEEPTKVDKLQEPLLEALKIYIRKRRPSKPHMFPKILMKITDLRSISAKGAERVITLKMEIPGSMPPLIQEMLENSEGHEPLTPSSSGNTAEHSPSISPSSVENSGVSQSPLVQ
Chain of human Peroxisome Proliferator-activated Receptor delta (PPARd), PPARD (gene 5467) (Q03181 whole entry, looked up, the tested form may be a part): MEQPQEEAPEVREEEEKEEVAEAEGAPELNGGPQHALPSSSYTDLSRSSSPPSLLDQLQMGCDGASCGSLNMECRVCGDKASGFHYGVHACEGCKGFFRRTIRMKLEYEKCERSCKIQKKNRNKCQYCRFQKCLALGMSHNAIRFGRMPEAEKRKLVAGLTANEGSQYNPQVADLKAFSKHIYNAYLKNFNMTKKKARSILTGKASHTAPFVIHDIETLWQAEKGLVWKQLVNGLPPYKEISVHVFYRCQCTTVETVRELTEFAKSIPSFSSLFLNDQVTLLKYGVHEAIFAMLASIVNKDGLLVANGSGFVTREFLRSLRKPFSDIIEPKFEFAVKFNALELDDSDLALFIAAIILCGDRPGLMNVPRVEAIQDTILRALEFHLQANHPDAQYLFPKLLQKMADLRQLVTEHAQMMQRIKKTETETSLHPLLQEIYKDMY
Chain of Nuclear receptor subfamily 1 group I member 2 (Homo sapiens) (O75469 whole entry, looked up, the tested form may be a part): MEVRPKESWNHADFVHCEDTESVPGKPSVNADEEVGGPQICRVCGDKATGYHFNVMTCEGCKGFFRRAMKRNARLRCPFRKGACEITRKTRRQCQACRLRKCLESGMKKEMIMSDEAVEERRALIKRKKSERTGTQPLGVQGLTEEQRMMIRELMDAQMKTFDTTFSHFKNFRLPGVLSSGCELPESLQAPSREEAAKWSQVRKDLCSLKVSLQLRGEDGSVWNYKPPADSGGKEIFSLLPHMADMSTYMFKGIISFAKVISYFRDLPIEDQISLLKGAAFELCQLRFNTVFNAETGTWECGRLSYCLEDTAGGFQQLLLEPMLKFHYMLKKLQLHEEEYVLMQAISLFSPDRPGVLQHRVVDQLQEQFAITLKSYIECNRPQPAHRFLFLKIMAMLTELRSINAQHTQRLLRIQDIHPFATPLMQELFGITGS
Chain of Retinoic acid receptor alpha (Homo sapiens) (P10276 whole entry, looked up, the tested form may be a part): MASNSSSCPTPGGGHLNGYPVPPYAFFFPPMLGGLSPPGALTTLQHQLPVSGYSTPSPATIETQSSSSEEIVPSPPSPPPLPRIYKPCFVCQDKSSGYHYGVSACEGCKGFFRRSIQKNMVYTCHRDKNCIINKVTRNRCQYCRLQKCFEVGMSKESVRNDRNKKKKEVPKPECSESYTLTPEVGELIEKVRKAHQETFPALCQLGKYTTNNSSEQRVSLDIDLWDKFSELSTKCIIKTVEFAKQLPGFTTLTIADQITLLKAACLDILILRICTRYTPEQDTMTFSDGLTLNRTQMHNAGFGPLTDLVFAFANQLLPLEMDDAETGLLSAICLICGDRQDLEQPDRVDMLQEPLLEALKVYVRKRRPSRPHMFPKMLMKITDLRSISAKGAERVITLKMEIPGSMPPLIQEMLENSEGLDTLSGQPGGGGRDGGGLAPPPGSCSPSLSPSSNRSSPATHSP
Chain of human Peroxisome Proliferator-activated Receptor alpha (PPARa), PPARA (gene 5465) (Q07869 whole entry, looked up, the tested form may be a part): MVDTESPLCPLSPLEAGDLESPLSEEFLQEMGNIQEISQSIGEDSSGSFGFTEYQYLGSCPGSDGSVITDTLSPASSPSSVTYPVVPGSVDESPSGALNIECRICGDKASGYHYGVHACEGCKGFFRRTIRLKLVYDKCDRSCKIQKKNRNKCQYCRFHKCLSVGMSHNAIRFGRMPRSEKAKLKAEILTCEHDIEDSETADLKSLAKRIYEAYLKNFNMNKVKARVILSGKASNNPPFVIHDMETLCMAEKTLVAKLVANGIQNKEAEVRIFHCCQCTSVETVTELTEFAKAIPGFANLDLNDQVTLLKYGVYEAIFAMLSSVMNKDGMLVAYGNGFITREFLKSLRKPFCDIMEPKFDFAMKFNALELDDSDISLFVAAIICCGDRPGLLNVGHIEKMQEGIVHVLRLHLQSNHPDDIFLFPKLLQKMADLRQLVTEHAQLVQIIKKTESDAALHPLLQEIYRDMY

C[N+](C)(CCCNS(=O)(=O)CCC(F)(F)C(F)(F)C(F)(F)C(F)(F)C(F)(F)C(F)(F)F)CC(=O)[O-]
inactive: [1] | [2] | [4] | [5] | [10] | [8]

CS(=O)(=O)c1ccc([C@@H](CC2CCCC2)C(=O)Nc2cnccn2)cc1Cl
active: [6] 31.6 µM | [7] 3.42 µM
inactive: [1] | [2] | [3] | [10]

O=P(O)(O)CCC(F)(F)C(F)(F)C(F)(F)C(F)(F)C(F)(F)C(F)(F)F
not listed: [5] | [7]
inactive: all other assays above

O=C1OC2(c3ccccc31)c1cc(I)c(O)c(I)c1Oc1c2cc(I)c(O)c1I
active: [3] 12 µM
inactive: [1] | [2] | [6] | [9]

CCCCCCCCCCCC(=O)O
inactive: [1] | [2] | [4] | [5] | [10] | [7] | [8]
active: [10] 52.9 µM

COCN(COC)c1nc(N(COC)COC)nc(N(COC)COC)n1
inactive: [1] | [2] | [3] | [6] | [7] | [8]

CN(CCO)S(=O)(=O)C(F)(F)C(F)(F)C(F)(F)C(F)(F)C(F)(F)C(F)(F)C(F)(F)C(F)(F)F
active: [6] 0.662 µM
inactive: [1] | [2] | [3] | [4] | [5] | [6] | [10] | [8] | [9]

CCCCN(C)C
not listed: [3] | [6] | [10]
inactive: all other assays above

CC(C)C=O
not listed: [3] | [6]
inactive: all other assays above

C[C@]12CC[C@@H]3c4ccc(O)cc4CC[C@H]3[C@@H]1C[C@@H](O)[C@@H]2O
not listed: [7] | [8] | [9]
inactive: all other assays above

O=C(O)CCC(F)(F)C(F)(F)C(F)(F)C(F)(F)C(F)(F)C(F)(F)F
active: [10] 73.4 µM
inactive: [1] | [2] | [3] | [6] | [9]

CC(C)(O)C(=O)c1ccccc1
inactive: [1] | [2] | [4] | [5]
active: [7] 30 µM

Oc1cc2ccccc2cc1O
active: [1] 42.8 µM
inactive: all other assays above

O=C(c1ccccc1)c1ccccc1
not listed: [5] | [7] | [10]
inactive: all other assays above

O=C(CC(=O)C(F)(F)C(F)(F)C(F)(F)F)c1cccs1
active: [1] 13.3 µM and 14.1 µM | [3] 46.2 µM and 50 µM | [6] 15.1 µM and 16.5 µM | [10] 5.3 µM and 10.5 µM
inactive: [2] | [5] | [8] | [9]

Cc1cc(Cc2cc(C)cc(C(C)(C)C)c2O)c(O)c(C(C)(C)C)c1
inactive: [1] | [2] | [4] | [5] | [8]
active: [10] 12.6 µM | [7] 0.0594 µM

CCCCCc1ccc(O)cc1
inactive: [1] | [2] | [4] | [9]
active: [3] 15.9 µM | [6] 10.5 µM | [10] 41.4 µM | [7] 20.7 µM

Nc1ccn([C@@H]2O[C@H](CO)[C@@H](O)C2O)c(=O)n1 (some centres undefined)
inactive: [1]
active: [2] 56.6 µM

Cc1cccc2c1ccc1ccccc12
active: [6] 20 µM | [7] 11.2 µM
inactive: all other assays above

COC(O)c1ccccc1 (centres undefined)
not listed: [3] | [6] | [8]
inactive: all other assays above

Cc1ccc(N=Nc2c(O)ccc3ccccc23)c(C)c1
active: [6] 15 µM | [10] 6.99 µM | [7] 3.36 µM
not listed: [5]
inactive: all other assays above

FC(F)(F)C1(F)C(F)(F)C(F)(F)C(F)(F)C1(F)F
not listed: [3] | [6] | [7]
inactive: all other assays above

Oc1c(Cl)cc(Cl)cc1Sc1cc(Cl)cc(Cl)c1O
inactive: [2] | [8] | [9]
active: [1] 11.1 µM | [3] 33.5 µM and 34.8 µM | [6] 5.56 µM and 4.63 µM | [10] 2.69 µM

OCC(F)(F)C(F)(F)C(F)(F)C(F)(F)C(F)(F)C(F)(F)C(F)(F)C(F)(F)C(F)(F)C(F)(F)C(F)(F)F
active: [6] 141 nM and 224 nM
not listed: [5] | [8]
inactive: all other assays above
